Source: PubChem BioAssay AID886 (National Center for Advancing Translational Sciences (NCATS), 2007)
Where “and” joins values, the source holds several entries; their conditions need not be identical. Identical values can stand only once. Hit rate of the full screen: of about 73,000 compounds, about 2,500 (3.4%) were called active. Not shown: some 7% with an inconclusive outcome. Calls come from the whole dose curve; as a rule, active = well fitted inhibition curve with a large enough effect; inconclusive = small, poorly fitted or top-dose-only effect; inactive = no such curve, though single readings can be large or run the other way. This excerpt belongs to a sample that is enriched for actives.

These compounds were tested against 3-hydroxyacyl-CoA dehydrogenase type-2 (Homo sapiens) (UniProt Q99714) (assay: qHTS Assay for Inhibitors of HADH2 (Hydroxyacyl-Coenzyme A Dehydrogenase, Type II)). Settings: recombinant HADH2, NADH fluorescence, beta-hydroxybutyryl-CoA; series mostly up to 57.1 µM; activity change, negative = inhibition: at the top concentration.
3-hydroxyacyl-CoA dehydrogenase type-2 (Homo sapiens), sequence (Q99714 whole entry, looked up): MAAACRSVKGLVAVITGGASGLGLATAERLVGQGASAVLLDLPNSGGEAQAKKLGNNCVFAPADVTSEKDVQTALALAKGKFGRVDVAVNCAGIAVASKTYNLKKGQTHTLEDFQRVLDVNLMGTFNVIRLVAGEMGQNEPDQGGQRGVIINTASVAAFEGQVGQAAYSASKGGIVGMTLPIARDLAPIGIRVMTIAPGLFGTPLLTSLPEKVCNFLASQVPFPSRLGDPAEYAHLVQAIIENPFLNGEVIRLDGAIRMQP
3-hydroxyacyl-CoA dehydrogenase type-2 (Homo sapiens), sequence (Q99714 whole entry, looked up): as above
From the text: Assay Overview: NIH Molecular Libraries Screening Centers Network [MLSCN] NIH Chemical Genomics Center [NCGC] Structural Genomics Consortium [SGC] Grant Number: None HADH2: Hydroxyacyl-Coenzyme A dehydrogenase, type II, was supplied by researchers at the Structural Genomics Consortium, Oxford University lab (PI Udo Oppermann). The mitochondrial enzyme 17-hydroxysteroid dehydrogenase type 10 (HSD17-10) previously classified as type II hydroxyacyl-CoA dehydrogenase (HADH2) catalyzes the NAD+ dependent oxidation of a variety of substrates including acyl-CoAs, androgens and neurosteroids as well as bile acids(Shafqat N, Marschall HU, Filling C, et al. Biochemical Journal. 2003;376(Pt 1):49-60). The role in neurodegeneration by binding to amyloid-peptide led to its identification (Oppermann UC, et al FEBS Letters. 1999;451(3):238-242 and Yan SD, et al. Nature. 1997;389(6652):689-695), and mutations in its gene appear to be causative for 2-methyl-3-hydroxybutyryl-CoA dehydrogenase deficiency (Ofman R, et al. American Journal of Human Genetics. 2003;72(5):1300-1307). The enzyme was produced by E.coli fermentation as His-tagged recombinant for the purpose of X-ray structure determination, and had been mass-spectrometry characterized. Inhibition of HADH2 activity was screened by utilizing beta-hydroxybutyryl coenzyme A as an electron donor and NAD+ as an electron acceptor/cofactor. An increase in the fluorescence intensity due to conversion of NAD+ to NADH was used to measure the enzyme activity.
Assay Protocol: Buffer: 100 mM Tris-HCl pH 9.0, containing 0.01 % Tween-20. Reagents/Controls: Buffer in columns 3 and 4 as negative control (no enzyme). Substrate/cofactor solution: 1 mM NAD+ and 90 uM beta-hydroxybutyryl coenzyme A (Sigma-Aldrich, St. Louis, MO) final concentrations dispensed throughout the plate. Enzyme: 20 nM HADH2 final concentration in columns 1, 2, 5-48. Column 1 is neutral (100% activity). Column 2 contained titration of apomorphine (Sigma-Aldrich, A 4393, PubChem CID 2215, top concentration 500 uM, then 1:2 dilution in duplicate) Assay Steps: Three uL of enzyme were dispensed to 1536-well Greiner black solid bottom plates. Compounds and controls (23 nL) were transferred via Kalypsys PinTool. The plates were incubated for 15 min at room temperature, and then 1 uL of substrate/cofactor solution was added to start the reaction. The plates were immediately transferred to and read every 30 seconds for 4 min on ViewLux High-throughput CCD imager (Perkin-Elmer) using 360 nm excitation and 450 nm emission fluorescence protocol. The fluorescence intensity difference between the last and the first time points was used to compute reaction progress.
% is set by controls: 0 for no effect and ±100 for the full control effect; potency is the fitted concentration of half-maximal effect.
Note: nearly all actives have a fitted effect of over 60% in size.

Potency, active:
COC(=O)c1cnn2c(C(F)(F)F)cc(-c3ccco3)nc12 31.6 µM
CN1CCCc2cc(C#N)c(=O)[nH]c21 3.16 µM
N[C@H](C(=O)O)c1ccc(C(=O)O)c(O)c1 31.6 µM
O=C(O)c1c(Br)c(Br)c(Br)c(Br)c1C1c2ccc(O)cc2Oc2cc(O)ccc21 1.58 µM
COC(=O)C(C)Sc1ccc2nnc(-c3cccc(F)c3)n2n1 (stereo unspecified) 12.6 µM
Oc1c(Cl)cc(Cl)c(Cl)c1Cc1c(O)c(Cl)cc(Cl)c1Cl 7.94 µM
CC(NCCO)C(=O)C12CC3CC(CC(C3)C1)C2 (stereo unspecified) 31.6 µM
CC(=O)Oc1cccc(N2C(=O)CC(Nc3ccc(N4CCOCC4)cc3)C2=O)c1 (stereo unspecified) 15.8 µM
CCOc1c(OC)cc(C2C(C#N)=C(N)Oc3n[nH]c(-c4ccncc4)c32)cc1OC (stereo unspecified) 10 µM
Cc1c(O)c(Br)c(C)c(O)c1Br (tested in a mixture with another compound) 0.398 µM
CCCCc1cc(=O)oc2cc(C)cc(OCc3nn[nH]n3)c12 25.1 µM
Cn1c(-c2ccco2)nc2cc3ccccc3cc21 31.6 µM
CCN1C(=O)/C(=C2/Sc3ccccc3N2CCCS(=O)(=O)O)SC1=S 20 µM
Fc1ccc(-c2nnc3sc(-c4ccc5c(c4)OCO5)nn23)cc1 25.1 µM
CCN(CC)c1ccc2oc(=O)c(C)nc2c1 3.98 µM
CCCn1c(=NC(C)=O)c(C(=O)OCC)cc2c(=O)n3ccccc3nc21 31.6 µM
O=C(CSC1=Nc2ccccc2C2=NC(c3ccccc3)C(=O)N12)NCC1CCCO1 (stereo unspecified) 31.6 µM

Potency, inactive:
O=C(c1ccncc1)N1CCC2(CCN(Cc3cc(C(F)(F)F)cc(C(F)(F)F)c3)CC2)CC1
C=CC(=O)OCCOCCOCCOCCOC(=O)C=C
CC(C)NC(=O)N1CC[C@@]2(CCCN(C(=O)c3cccc(F)c3)C2)C1

Activity change, negative = inhibition, inactive:
C=CCOC(=O)COCCC(C)C -9.83%
COc1ccc(-n2c(C)nc3c(cnn3-c3ccccc3)c2=O)cc1 -2.25%
COc1ccc(N2CCN(C(=O)CSc3ncnc4c3cnn4-c3ccc(OC)cc3)CC2)cc1 -4.24%
COc1ccc(CNc2ncnc3ccc(-c4cccnc4)cc23)c(OC)c1 -13.9%
CC(=O)/C(=N\N=C(N)N)c1ccccc1 5.03% [at 11.4 µM]
C[C@]12C=CC(=O)C=C1CC[C@@H]1[C@@H]2C(=O)C[C@@]2(C)[C@H]1CC[C@]2(O)C(=O)CO 7.63%
Cn1c(=S)c2[nH]c(SCCCc3ccccc3)nc2n(C)c1=O 7.85% [at 11.4 µM]
O=C(CN1CCOCC1)Nc1cc(Cl)ccc1Cl 3.52%
CCCCC[C@H](O)CCCC(=O)O 0.156%
CO/N=C\[C@@H](C)[C@H](OCc1ccccc1)C(C)C 2.33% [at 11.4 µM]
c1cnn(-c2cc(N3CCOCC3)ncn2)c1 6.49%
COC(=O)N1CCC[C@@]2(CCN(C(=O)NC(C)C)C2)C1 -4.88%
CCCOc1ccc(C2c3c(oc4cc(C)c(C)cc4c3=O)C(=O)N2CCCN2CCOCC2)cc1 (stereo unspecified) -2.03%
Cc1nc2nc(COc3ccccc3)[nH]n2c(=O)c1Cc1ccccc1 1.89%
COc1ccccc1-c1nc(NCc2cccs2)c2ccccc2n1 -23.6%
CO[C@H]1COC(=O)C/C=C\[C@H](C)COC(=O)[C@@H](OCc2ccccc2)/C=C\[C@@H]1C 8.32% [at 11.4 µM]
CCN1C(=O)/C(=C\N2CCN(c3cccc(Cl)c3)CC2)SC1=S -1.99%
CC(C)c1ccc2c([Si](C)(C)C)c3c(nc2c1)-c1cccc(=O)n1C3 34.4%
CCOC(=O)c1cc2n(c1C)-c1ccccc1C2=O 5.2%
O=C1[C@H]2[C@H]3[C@H](O)[C@H](O)C/C(=N/OCc4ccccc4)[C@H]3CC[C@@H]2C(=O)N1Cc1ccccc1 -3.88% [at 11.4 µM]
O=C1C[C@@H](O)[C@@H](O)[C@H]2[C@@H]3C(=O)N(Cc4ccc5c(c4)OCO5)C(=O)[C@@H]3CC[C@H]12 -4.62% [at 11.4 µM] and -11.5% [at 11.4 µM]
c1ccc2nc(C3=NCCN3)cnc2c1 -2.79%
Nc1ccccc1N 1.07%
O=c1[nH]nc(Cc2ccccn2)c2ccccc12 -3.94%
C[N+](C)(C)CCCCCNCC12CC3CC(CC(C3)C1)C2 8.85%
COc1ccc(-n2c(C)cc(C(=O)CSc3nnc(-c4cccs4)o3)c2C)cc1 -5.17%
O=C(c1cc(C(F)(F)F)cc(C(F)(F)F)c1)N1CCC2(CC1)CN(c1ccncc1)C2 -2.98%
C[C@@H]1C[C@H]2[C@@H]3C[C@H](F)C4=CC(=O)C=C[C@@]4(C)[C@]3(F)[C@H](O)C[C@]2(C)[C@@]1(O)C(=O)CO 1.79% [at 25.6 µM]
O=C(NCc1ccco1)c1nc2ncccn2n1 -6.29%
Cc1nc2cnc(N3CCN(C)CC3)nc2n(C[C@H]2CCCO2)c1=O 75.2%
O=C(CNCCO)NC12CC3CC(CC(C3)C1)C2 5.37%
CO[C@H]1COC(=O)CCC[C@@H](C)[C@H](OC)COC(=O)[C@@H](C)NC(=O)C/C=C\[C@@H]1C 7.05% [at 11.4 µM]
O=C(c1ccco1)N1CCC2(CC1)CCN(c1ncccn1)CC2 -1.68%
Cc1cccn2c(=O)c3cc(C(=O)NCc4ccccn4)n(C)c3nc12 27.5%
Cc1cc(C)cc(N)c1 -4.7%
CN1CCC(CNC(=O)c2ccc(-n3c(=O)c(=O)[nH]c4ccccc43)cc2)CC1 -0.499%
COC(=O)[C@@]1(C)C=C[C@@H](Cc2ccccc2)N1C(C)=O 2.32%
CCN1C(=O)/C(=C\N2CCN(c3ccccc3)CC2)SC1=S -0.798%
O=c1c(-c2ccccc2)coc2c(CN3CCOCC3)c(O)ccc12 -0.694%
C1CCC2OC2C1 (stereo unspecified) -5.38%
O=C1C(c2ccccn2)=[N+]([O-])c2ccccc21 -27.4%
O=S(=O)(O)CCN1CCOCC1 0.734%
COc1ccc(N2CCN(C3CC(=O)N(c4ccc5c(c4)OCCO5)C3=O)CC2)cc1 (stereo unspecified) 8.93%
CCCn1c(-c2ccc(F)cc2)nc2c(NCC3CCCN3CC)nc(C)nc21 (stereo unspecified) 7.86%
COc1ccc(C(=O)Nc2nncs2)c(OC)c1 -22.5%
Nc1ccc2c3c(cccc13)C(=O)NC2=O 12.8%
Cc1cc(N2CCCCC2)nc2ccc(Cc3ccc4nc(N5CCCCC5)cc(C)c4c3)cc12 1.3% [at 11.4 µM]
O=C(O)c1ccc(Cl)c(S(=O)(=O)Nc2ccccc2Cl)c1 0.423%
Cc1ccc(OCC(=O)Nc2ccc(-c3nc4ncccc4o3)cc2)cc1 -29.8%
CS(=O)(=O)N1CCC2(CC1)CN(Cc1cc(C(F)(F)F)cc(C(F)(F)F)c1)C2 7.84%
CC(C)N(CCNC(=O)c1ccc(-n2c(=O)c(=O)[nH]c3ccccc32)cc1)C(C)C -0.507%
c1ccc(-n2nnnc2N2CCOCC2)cc1 5.51%
CC(C)NC(=O)N1CCC2(CC1)CCN(C(=O)c1cccn1C)CC2 -0.373%
Cc1cc(C)c2nc3c(c([C@H](O)[C@@H]4CCCCN4)c2c1)CC/C3=C/c1ccc(Cl)cc1 12.8% [at 11.4 µM]
CCC(=O)Nc1sc(C(=O)N2CCCCC2)c(C)c1C#N -0.224%
O=C1OCCC=C1[C@@H](O)CCc1ccccc1 -6.14% [at 11.4 µM]
O=c1c2cc3c(=O)n(CC4CCCO4)c(=O)c3cc2c(=O)n1CC1CCCO1 (stereo unspecified) 6.36%
Fc1ccc(-c2ccc(-c3nn4c(-c5ccco5)nnc4s3)o2)cc1 -24.2%
Cn1c(=O)c2c(nc(CN3CCOCC3)n2Cc2ccccc2)n(C)c1=O 6.36%
COC(=O)c1ccc(C(NC(=O)OCc2ccccc2)/C(C)=C/[C@@H](C)C(=O)NCc2cc(C)on2)cc1 (stereo partly specified) 6.01%
CCCC(Cl)CCCC(Cl)CCC(Cl)CCC(Cl)CCC(Cl)CCCC(Cl)CCC (stereo unspecified) 0.0337%
CCn1c(CNC(=O)c2ccc(OC)c(OC)c2)nnc1SCC(=O)Nc1ccccc1 17.2%
COC(=O)C1=C(C)N(Cc2ccccc2)C2=C3C(=O)N(c4ccccc4)C(=O)C3[C@@](O)(C(=O)OC)C(=O)N2C1c1ccccc1 (stereo partly specified) 10.1% [at 11.4 µM] and 2.48% [at 11.4 µM]
CC(=O)N1CCC2(CC1)CCN(c1ccncc1)CC2 -5.97%
CCOC(=O)c1cc2n(c1N)-c1ccccc1C2=O -21.5%
COc1ccc(-c2nnc(SCC(=O)c3cccs3)o2)c(OC)c1 16.5%
C[C@@H](c1ccccc1)N1C(=O)[C@H]2[C@H]3[C@H](O)[C@H](O)C/C(=N/OC[C@@H](O)COCc4ccco4)[C@@H]3CC[C@@H]2C1=O 7.28% [at 11.4 µM]
Cc1ccc(-n2ncc3c2ncn2nc(-c4ccco4)nc32)c(C)c1 13.7%
COC(=O)[C@H]1C[C@@H]1[C@H](NC(=O)Oc1ccc(F)cc1)c1ccccc1 3.03%
CS(=O)(=O)N1CCC2(CCN(c3ccncc3)CC2)CC1 2.81%
CC(=O)Nc1cccc(-c2cnc3ccccc3n2)c1 12.1%
O=C(COC(=O)c1ccc(Oc2ccccc2)cc1)Nc1nnc(-c2ccccc2)o1 2.91%
CN(C)CCSS(=O)(=O)O 9.41% [at 11.4 µM]
C[C@H]1CC[C@H](C(=O)O)N[C@@H]1c1ccc(C#Cc2ccccc2)cc1 4.48% [at 11.4 µM]
Cc1csc(NC(=O)CN2CCCCCC2)n1 -0.72%
O=C(O)c1ccc(-n2cccc2)cc1O -14.7%
